# Measurements taken from PubChem BioAssay (NCI).
# The panel holds about 79,000 compounds, 15% with a hit somewhere; the sample as a whole holds those more often. Activity calls are given as the source filed them. Rule as the data show it: active = growth inhibition above about 70%; inactive = the rest.
# Assay: NCI Yeast Anticancer Drug Screen. Data for the mec2-1 strain (AID 157)
# Settings: S. cerevisiae mec2-1 strain, at 50.0 µM, active compounds read high
# Procedure, shortened: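 Growth inhibition is read against vehicle-treated controls after compound exposure of the mec2-1 yeast strain, which is defective in DNA damage repair or cell cycle control.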
row,SMILES,growth inhibition
1,CCCCCCCCCCCCCCCCCC1=NCC(C)O1 (stereo not given),-14% (inactive)
2,O=C1C(N=Cc2c(O)ccc3ccccc23)CON1C(c1ccccc1)(c1ccccc1)c1ccccc1 (stereo not given),37.5% (inactive)
3,COc1cc(/C=C/C(=O)OC2C(O)C3CC(OC(=O)c4cc(OC)c(OC)c(OC)c4)CC2N3C)cc(OC)c1OC (stereo not given),-21.6% (inactive)
4,Cc1cc([N+](=O)[O-])ccn1,1.1% (inactive)
5,COc1cc(NC(C)CCCN)c2nccc(C)c2c1 (stereo not given),12.2% (inactive)
6,O=S(=O)(N1CCOCC1)N1CCOCC1,-7.7% (inactive)
7,NC(=O)N/N=C/c1ccccc1O,11.2% (inactive)
8,COc1ccc2nc3cccc([N+](=O)[O-])c3c(NCCC(=O)O)c2c1,-18.9% (inactive)
9,CCN(CC)P(=O)(c1ccc2c(c1)OCCOCCOCCOCCO2)N(CC)CC,22.9% (inactive)
10,N#CC(NCCCNC(C#N)c1ccccc1)c1ccccc1 (stereo not given),5.05% (inactive)
11,CC(=O)SC1CC2CCC1C2 (stereo not given),-18.2% (inactive)
12,CCOC(=O)COc1c(C)cccc1C,5.45% (inactive)
13,CCCCOCCOCC(C)O (stereo not given),10.2% (inactive)
14,CC(C)CC(Br)C(=O)NCC(=O)NCC(=O)O (stereo not given),-17.1% (inactive)
15,OC1CCCCC2CC2C1O (stereo not given),-2.8% (inactive)
16,CSc1nc(NC2OC(COC(C)=O)C(OC(C)=O)C(OC(C)=O)C2OC(C)=O)c2c(n1)OCC2=O (stereo not given),-13.7% (inactive)
17,Nc1ncnc2nc(N3CCN(CCO)CC3)[nH]c12,-8.75% (inactive)
18,ClC1CCC(c2ccccc2)CC1 (stereo not given),-3.45% (inactive)
19,CC(C)[Si](C#CC[Si](C(C)C)(C(C)C)C(C)C)(C(C)C)C(C)C,-6% (inactive)
20,Cc1ccc(N(C(=O)CC(=O)NN)C(=O)c2ccccc2Cl)cc1,-13.6% (inactive)

row,SMILES,growth inhibition
1,Cc1nc2cc(Cl)ccc2s1,2.8% (inactive)
2,c1ccc2[nH]c(N=Nc3cccc4c(N=Nc5cc6ccccc6[nH]5)cccc34)cc2c1,-11.4% (inactive)
3,CCOc1ccc(N(O)C(C)=O)cc1,-10.4% (inactive)
4,CC1CC(=O)C(CC(=O)O)[C@H]1C(C(=O)C(=O)Nc1cc(Cl)ccc1Cl)[N+](=O)[O-] (stereo not given in full),-11.3% (inactive)
5,O=[N+]([O-])c1ccc(C(O)(C#CCN2CCCC2)c2ccccc2)cc1 (stereo not given),11.9% (inactive)
6,CCC(CO)N1CNC(=S)NC1 (stereo not given),-14.1% (inactive)
7,CC(=O)Nc1ccccc1NOC(=O)c1ccccc1NC(C)=O,-8.9% (inactive)
8,CCN(CC)c1ccc(C(C#N)(c2ccc(N(CC)Cc3cccc(S(=O)(=O)O)c3)cc2)c2ccc(N(CC)Cc3cccc(S(=O)(=O)O)c3)cc2)cc1,8.15% (inactive)
9,CC1CCCN(C(=O)Nc2ccccc2)C1 (stereo not given),-0.8% (inactive)
10,CCCC(=O)Oc1ccc2ccccc2c1,23.5% (inactive)
11,CCOC(=O)[C@H]1Nc2ccc(C)cc2C2c3ccccc3CC21 (stereo not given in full),-28.2% (inactive)
12,CC(C)CN(CC#N)CC(C)C,-26.9% (inactive)
13,O=[N+]([O-])c1ccc(-c2cc3ccccc3nc2Cl)cc1,12.1% (inactive)
14,CC(C)(C)[Si](C)(C)OCC1OC(n2cnc3c(N)ncnc32)C(O)C1O (stereo not given),-15.2% (inactive)
15,O=C(NC(=O)c1ccc(F)c(Cl)c1)NC1CC1,-1.15% (inactive)
16,N#CCCNCCC[Si]12OCCN(CCO1)CCO2,1.35% (inactive)
17,Cc1cc(N(CCC#N)CCC#N)ccc1/C(N=Nc1cccc(Cl)c1)=N/NC(=O)c1cc(Cl)ccc1O,4.9% (inactive)
18,CCCCCCCCOc1ccc(Cl)cc1,-11.8% (inactive)
19,NC(=O)c1ccccc1NC(=O)C(=O)Cc1nc2ccccc2[nH]c1=O,-1.55% (inactive)
20,CC(=O)OCC1OC(n2ccc(=O)[nH]c2=O)CC1N=[N+]=[N-] (stereo not given),8.7% (inactive)
